# Screening data (PubChem BioAssay)
# Hits are enriched below; roughly 3.9% of the tested compounds scored in any of these assays.
# Wnt bcat act = activators of Wnt/beta-catenin signaling. 300,000 compounds, 1.2% hits. Wnt/beta-catenin reporter cell assay, activator, plate reader. activation, % at 9.35 µM. AID 743398; in the data active means activation above about 30%, passing the limit was not always enough; inconclusive means no clear call, values can overlap the other calls
# HSF1 inh = HSF1 inhibition | NIH3T3-HGL HSE-luciferase, MG132-induced, luminescence 8 h; hits give low values | activity change, negative = inhibition, % at 7.5 µM (by protocol) | 300,000 compounds, 0.77% hits | AID 2098;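 active means more than half of replicate wells show activity change below -50%, luminescence cut by over half; inconclusive means some wells, but at most half, below -50%; inactive means no replicate well below -50%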;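 further: luciferase reports HSF-1 transcriptional activity via heat shock element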
# MITF act = MITF TRPM1 promoter activation in melanoma cells; SK-MEL-5 TRPM1-promoter luciferase, 24 h; % of positive control, neutral wells = 0; activation, % at 12.5 µM; 300,000 compounds, 0.75% hits;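 active means mean activation of at least 80% with every replicate also reaching 80%; inconclusive means mean reaches 80% but some replicate falls short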
# esBAF inh = blocks esBAF chromatin remodeling in mouse ES cells; Bmi1-luciferase knock-in reporter, 24 h; 100% = twice the neutral-well signal; reporter increase, % at 12.5 µM; 350,000 compounds, 2% hits; AID 602393; in the data active means activation above about 40%; inconclusive means no clear call, values can overlap the other calls;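 further: a rise in the Bmi1 reporter signal indicates esBAF inhibition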
# HSF-1 act = increases HSF-1 driven luciferase reporter signal; NIH3T3-HGL HSF-1 luciferase reporter, MG132, 8 h; 100% = twice DMSO control signal; 300,000 compounds, 1.7% hits; activation, % at 9 µM;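 active means mean replicate activation of at least 50% with a set share of replicates each reaching 50%; inconclusive means only one of those two conditions met; inactive means mean below 50% and too few replicates reaching it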
# Hits are given with their value; 0 = inactive; ? = inconclusive; - = not tested or not shown.
SMILES,Wnt bcat act,HSF1 inh,MITF act,esBAF inh,HSF-1 act
CC(C)(O)C#Cc1ccc(C(=O)NC2CCCCC2)s1,0,0,0,-,0
COc1ccc(C(=O)NCCOc2ccccc2Cl)c(OC)c1OC,?,0,88.9,67.6,53.9
CCCC(=O)N1CCCC(C(=O)c2cccc(OC(C)C)c2)C1 (centres undefined),0,0,-,53.9,0
COc1cc(C2C(C#N)=C(N)OC3=C2C(=O)CCC3)c([N+](=O)[O-])cc1OC (centres undefined),-,-77,-,0,0
COc1ccccc1N1CCN(Cc2cc(Br)c(O)c3ncccc23)CC1,0,-80,0,0,0
C[C@@H]1CN([C@H](C)CO)C(=O)c2cc(NC(=O)c3ccncc3)ccc2O[C@@H]1CN(C)Cc1ccc2c(c1)OCO2,-,-,-,0,-
C[C@@H]1CCCCO[C@@H](CN(C)S(=O)(=O)c2cccs2)[C@H](C)CN([C@@H](C)CO)C(=O)c2cc(NS(=O)(=O)c3ccccc3)ccc2O1,-,-,-,0,-
C[C@H](NC(=O)C[C@@H]1CC[C@@H]2[C@H](COC[C@@H](O)CN2C(=O)Nc2cccc(F)c2)O1)c1ccccc1,-,-,-,0,-
Cc1cc(C)nc(NC(=O)COc2cc(Cl)cc(Cl)c2)n1,0,-71,0,0,0
Clc1ccc(-c2ncc3ccccn23)cc1,0,0,0,-,63
Cc1cc(C(=O)Nc2cccc3c2O[C@H](CN(C)CC2CCCCC2)[C@H](C)CN([C@@H](C)CO)C3=O)n(C)n1,-,-,-,0,-
COc1cccc(-c2nc3sc4c(c3c(=O)[nH]2)CCCCC4)c1,-,0,114,-,53
O=C(Nc1ccc2nc3n(c(=O)c2c1)CCCCC3)c1cc([N+](=O)[O-])ccc1F,0,-68,0,0,0
CC(=Nc1ccccc1)c1sc2ccccc2c1O,0,0,0,?,0
Cc1cccc(Nc2nc(N)nc(-c3oc4ccccc4c3C)n2)c1,0,0,-,56.8,0
O=C(Nc1ccc(Cl)cc1)N1C[C@H]2[C@@H](c3ccccc31)[C@@H](CO)N2C(=O)c1cccnc1,-,-,-,0,-
CN1CCN(C(=O)c2ccc3c(Cl)c4c(nc3c2)CCCC4)CC1,0,0,0,0,136.1
CO[C@H](CN(C)S(=O)(=O)c1ccc(F)cc1)[C@H](C)CN(Cc1ccccc1Cl)[C@@H](C)CO,-,-,-,0,-
CN1[C@@H]2Cn3c(ccc(C4=CCCCC4)c3=O)[C@H]1[C@@H](C(=O)NCc1cccc(F)c1)[C@@H]2CO,-,-,-,0,-
C[C@H]1CN([C@@H](C)CO)C(=O)c2cc(NS(C)(=O)=O)ccc2O[C@H]1CN(C)S(=O)(=O)c1ccc(Cl)cc1,-,-,-,0,-
COc1ccccc1-c1cn(CC[C@@H]2CC[C@H](NC(=O)NC(C)C)[C@H](CO)O2)nn1,-,-,-,0,-
CCOC(=O)C1(Cc2cccc(OC)c2)CCCN(C(=O)CSC)C1 (centres undefined),0,0,-,59,0
O=C1c2ccccc2NC(c2ccc(-c3ccc(F)cc3)o2)N1O (centres undefined),?,-,0,41,-
N/C(=N\OC(=O)COc1ccc2ccccc2c1Br)c1cccnc1,0,0,-,-,0
Cc1c(CC(=O)N[C@@H](C)C(=O)O)c(=O)oc2cc3c(cc12)CCC(C)(C)O3,0,0,0,0,0
SMILES,Wnt bcat act,HSF1 inh,MITF act,esBAF inh,HSF-1 act
CCn1c(C)nc2cc(C(=O)N/N=C/c3ccccc3C)ccc21,0,0,0,0,0
CO[C@H]1CC[C@H]2CCOc3ccc(C#N)cc3C(=O)N(C)CCCC(=O)N(C)C[C@H]1O2,-,-,-,0,-
Cc1[nH]nc(N=CC2=C(O)CC(C)(C)CC2=O)c1-c1ccccc1,0,0,0,45,0
Cc1cc(C)c2c(n1)sc1c(=O)n(Cc3ccc(F)cc3)cnc12,0,0,-,0,0
CCOc1cc(CNc2ccc3c(c2)OCCO3)cc(Br)c1OCC(N)=O,-,-74,0,0,0
CCCC(=O)Nc1ccc2c(c1)C(=O)N(C)C[C@@H](OC)[C@@H](C)CN(Cc1cccc(F)c1)[C@@H](C)CO2,-,-,-,0,-
O=C(O)c1cc([N+](=O)[O-])ccc1NCc1ccccc1,0,0,0,-,0
COC(=O)c1ccccc1NC(=O)COc1ccccc1[N+](=O)[O-],0,0,0,-,0
O=C(Nc1ccc2nc3n(c(=O)c2c1)CCCC3)c1ccccc1F,0,0,0,45,0
Cc1ccccc1NC(=O)c1nc(S(C)(=O)=O)ncc1Cl,0,0,-,0,113
COc1ccc(C(=O)Nc2nnc(SCC(=O)NC3CCCC3)s2)c(OC)c1,0,0,0,-,0
